The panel holds about 83,000 compounds, 20% with a hit somewhere; the sample as a whole holds those more often.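 Single-concentration screen, 48 h exposure, 96-well plates. Endpoint: percent growth. Below 10 = active.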 Unmarked numbers belong to inactive results. Active and inactive are the calls of the source.

Holding throughout (test): NCI-60 one-dose screen, 48 h (100 = growth as untreated, 0 = no growth, -100 = all killed)
Conditions in all cases: 10 µM unless noted

Experiment [1] concerns HCT-15 colon.
The subject of experiment [2] is HT29 colon.
Experiment [3] concerns SNB-75 CNS.
The test system of experiment [4] is SNB-19 CNS.
The subject of experiment [5] is U251 CNS.
In experiment [6] the test system is PC-3 prostate.
The subject of experiment [7] is SK-MEL-5 melanoma.
Experiment [8] concerns UACC-62 melanoma.
Experiment [9] deals with LOX IMVI melanoma.
Experiment [10] concerns SK-MEL-28 melanoma.

Turning to `Cc1ccccc1NC(=O)N/C(N)=N/c1nc(C)c(C)s1`, the growth in experiment [1] is 26.4%; in experiment [2], 16.6%; in experiment [3], -33.2% (active); in [4] it was 39.9%; in experiment [5] it was 21.3%; in [6], 30.6%. Besides, the growth in [7] is 40.5%; in experiment [8], 42.7%; in experiment [9], 37.8%; in experiment [10], 60.7%.

Regarding `OC(COc1ccccc1Cl)COc1ccccc1Cl`, the growth in experiment [1] was 86.1%; in [2] it was 92.5%; in [3], 85.4%; in experiment [4], 108%; in experiment [5], 91.5%; in experiment [6], 95.9%. In addition, the growth in experiment [7] was 96.8%; in experiment [8], 92%; in [9], 85.3%; in experiment [10], 94.2%.

On to `COc1cccc(-c2nn(-c3ccccc3)cc2-c2ccnc(NCCCNC(=O)c3ccc(F)cc3)c2)c1`, for which the growth is 24.9% in experiment [1]; 11.7% in [2]; 46.2% in experiment [3]; 67.2% in experiment [4]; 36.4% in experiment [5]; 27.1% in [6]. Besides, the growth is 6.09% (active) in experiment [7], 40.1% in experiment [8], 55.7% in experiment [9] and 58.7% in experiment [10].

`C=C(C)[C@@H]1CC[C@]2(C)[C@H](CC=C3[C@@H]4CC(C)(C)CC[C@]4(C(N)=O)CC[C@]32C)[C@@]1(C)CCC#N`: the growth was 14.8% in experiment [1]; 39.3% in experiment [2]; 29.3% in experiment [3]; 47.7% in experiment [4]; 30.6% in [5]; -0.165% (active) in experiment [6]. Moreover, the growth in [7] is -2.59% (active); in [8], 15.7%; in [9], 36.9%; in experiment [10], 45.8%.

Take `Cc1ccc(Nc2nc(N)nc(CSCC(=O)NN)n2)cc1`: the growth in [1] was 101%; in experiment [2] it was 106%; in experiment [3], 85.2%; in [4], 98.5%; in [5], 92.9%; in [6], 93%. The growth in [7] is 101%; in experiment [8], 90.8%; in experiment [9], 95.2%; in experiment [10], 99.9%.

In the case of `CCCCC1CCCCN1C(=O)OCC` (stereo not given), the growth is 103% in experiment [1]; 94.1% in [2]; 97.8% in experiment [3]; 106% in experiment [4]; 96.1% in experiment [5]; 93.5% in experiment [6]. Moreover, the growth in experiment [7] was 111%; in experiment [8] it was 107%; in experiment [9], 101%; in experiment [10], 104%.

For `N#Cc1nc2c(S(=O)(=O)c3ccc(Cl)cc3)c(N)n(Nc3cccc(Cl)c3)c2nc1C#N`, the growth was 91.2% in experiment [1]; 69.5% in experiment [2]; 55.9% in [3]; 64.6% in experiment [4]; 40% in experiment [5]; -56.8% (active) in experiment [6]. In addition, the growth in experiment [7] is 42.8%; in experiment [8], 49.2%; in [9], 61.3%; in [10] it was 26.1%.

As for `COc1ccc(C2=Nc3c(N)ncnc3NC(c3ccc4c(c3)OCO4)C2)cc1` (stereo not given), the growth in [1] was 94.8%; in [2], 93.2%; in experiment [3], 66.2%; in experiment [4] it was 85%; in [5], 94.3%; in experiment [6] it was 77.2%. For the same compound, the growth in [7] is 88.2%; in [8] it was 80.6%; in experiment [9], 94%; in experiment [10], 101%.

On to `CCN(CC)CCCNc1ccc(Nc2ccc(OC)cc2)cc1`, for which the growth in experiment [1] was 105%; in experiment [2], 67.5%; in [3], 80%; in [4], 102%; in experiment [5], 79.8%; in [6], 55.3%. Moreover, the growth is 91.2% in [7], 95.8% in experiment [8], 86.4% in [9] and 101% in experiment [10].

Regarding `C=CCOC1=CC(=O)c2ccccc2C1=O`, the growth in experiment [1] is 94.9%; in experiment [2], 80.5%; in [3] it was 48%; in experiment [4] it was 104%; in [5] it was 86.7%; in experiment [6] it was 85.9%. In addition, the growth in [7] was 27.3%; in experiment [8], 57%; in [9], 3.82% (active); in experiment [10] it was 87%.

As for `C[C@@H]1N=C(c2ccc3ccccc3n2)Nc2nc3ccccn3c2C1=O`, the growth was 86.8% in [1]; 115% in experiment [2]; 84.7% in [3]; 91.2% in [4]; 106% in experiment [5]; 96.8% in [6]. The growth in [7] was 94.3%; in [8], 90.1%; in [9] it was 93%; in experiment [10], 112%.

As to `NNC(=O)c1nc(N)n(-c2ccc(S(N)(=O)=O)cc2)n1`, the growth is 107% in [1]; 99.9% in experiment [2]; 92.5% in experiment [3]; 96.4% in experiment [4]; 88.8% in experiment [5]; 89.7% in [6]. Further, the growth in [7] was 96.9%; in experiment [8], 99.2%; in experiment [9], 93.3%; in experiment [10], 108%.

Take `Cn1cc(-c2csc(-c3ccccc3)n2)c2cccnc21`: the growth in experiment [1] is -40.3% [100 µM] (active); in experiment [2], -67.5% [100 µM] (active); in [3], -15.9% [100 µM] (active); in [4], -50.2% [100 µM] (active); in [5], -33.8% [100 µM] (active); in [6], -16.9% [100 µM] (active). The growth in experiment [7] is -83.2% [100 µM] (active); in experiment [8], -62.7% [100 µM] (active); in experiment [9], -54.3% [100 µM] (active); in experiment [10] it was -57.4% [100 µM] (active).

These data come from PubChem BioAssay (NCI).
